CYP2C9 inh: human CYP2C9 inhibition | P11712 | CYP2C9 Supersomes, luciferin-H conversion, luminescence | inhibition, % at 5 µM | 96,000 tested, 20% active | AID 777;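 active = blocking of liver enzyme CYP2C9 beyond about 50% at 5 µM, limit read from the data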
CYP2C19 act: cytochrome P450 2C19 (human) activation. 96,000 tested, under 10 active. recombinant CYP2C19, luciferin-H EGE luminescence; hits give high values; 0 = fully inhibited enzyme, 1 = untreated enzyme. activation factor at 5 µM. P33261;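 active = activation factor of at least 2 at 5 µM in the primary screen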
Target sequence (P33261 whole entry, looked up): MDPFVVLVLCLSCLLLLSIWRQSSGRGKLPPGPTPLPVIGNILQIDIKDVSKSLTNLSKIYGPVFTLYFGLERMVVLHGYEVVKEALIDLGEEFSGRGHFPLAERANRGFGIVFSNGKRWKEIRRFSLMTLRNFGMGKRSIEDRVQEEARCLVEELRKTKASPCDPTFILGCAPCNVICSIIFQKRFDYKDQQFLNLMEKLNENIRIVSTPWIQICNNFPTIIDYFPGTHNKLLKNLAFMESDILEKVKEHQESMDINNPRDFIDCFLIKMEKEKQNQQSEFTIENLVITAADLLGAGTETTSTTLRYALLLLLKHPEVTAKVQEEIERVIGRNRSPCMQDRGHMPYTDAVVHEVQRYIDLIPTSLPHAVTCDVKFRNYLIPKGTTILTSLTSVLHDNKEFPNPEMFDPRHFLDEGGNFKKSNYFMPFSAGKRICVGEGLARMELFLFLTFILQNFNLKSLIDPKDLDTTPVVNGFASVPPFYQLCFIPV
CD11b adhes enh: CD11b/CD18-fibrinogen binding enhancement; 93,000 tested, 0.07% active; P05107+P11215; AID 1499; activation, % at 10 µM; K562 CD11b/CD18 adhesion to fibrinogen, ATPlite luminescence;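 active = 10 µM primary screen giving 50% or more activity, confirmed by 40% or more on retest at that dose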
CYP2C19 inhib: blocks human cytochrome P450 2C19 | AID 778 | P33261 | inhibition, % at 5 µM | 96,000 tested, 21% active | CYP2C19 Supersomes, luciferin-H EGE luminescence, 30 min;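 active = CYP2C19 inhibition above a set limit at 5 µM in the primary screen, cut at about 50% in these data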
CD11b adhes inh: inhibitors of human CD11b/CD18 binding to fibrinogen; 93,000 tested, 0.54% active; P05107+P11215; inhibition, % at 10 µM; K562 CD11b/CD18 adhesion to fibrinogen, ATPlite luminescence; Mn2+ added to activate the integrin;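 active = primary inhibition of 50% or more at 10 µM, then 40% or more on retest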
CYP2C9 act: activators of human CYP2C9; P11712; recombinant CYP2C9, luciferin-H conversion, luminescence; hits give high values; factor 1 = untreated enzyme, 0 = blocked; activation factor at 5 µM; 96,000 tested, 1.4% active;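 active = activation factor of 2 or more for CYP2C9 at a 5 µM dose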
Numbers stand for hits; 0 = inactive; - = not tested or not shown. Most compounds without a hit are left out; they make up all but 28% or so of the library.

SMILES	CYP2C9 inh	CYP2C19 act	CD11b adhes enh	CYP2C19 inhib	CD11b adhes inh	CYP2C9 act
CC1CC(N(C(=O)c2ccc(Cl)cc2)c2ccccc2)c2ccccc2N1C(=O)c1ccco1 (centres undefined)	97.0	0	0	91.2	0	0
CCN(CC)S(=O)(=O)c1cc(NC(=O)C(=O)c2c(-c3ccccc3)cc3ccccn23)ccc1C	54	0	0	0	0	0
Cc1noc(/C=C/c2ccco2)c1S(=O)(=O)N1CCC(C(=O)N2c3ccccc3CC2C)CC1 (centres undefined)	70	0	0	0	0	0
O=C(NC1(C(F)(F)F)NC(=O)N(C2CCCCC2)C1=O)c1cccs1 (centres undefined)	0	0	-	0	-	0
CCCN1Cc2cccc(C(=O)N3CCN(c4cc(Cl)ccc4C)CC3)c2C1=O	96	0	0	89	0	0
S=C(NCCSCc1ccc(Cl)cc1)Nc1ccccc1	52.1	0	0	51.3	0	0
CC(C)(C)n1nnnc1C(c1cccs1)N(Cc1ccc(Cl)cc1)CC1CCCO1 (centres undefined)	0	0	0	0	0	0
CN(Cc1ccccc1)C(=O)CCNS(=O)(=O)c1ccc2c(c1)oc(=O)n2C	0	0	0	0	0	0
COC(=O)c1sc(S(=O)(=O)N2CCC(C)CC2)c(C(=O)OC)c1C	0	0	0	0	0	0
CC1=N/C(=C\c2ccc([N+](=O)[O-])cc2)C(=O)N1c1ccc(Br)c(C)c1	0	0	-	0	-	0
CCn1cc(C(=O)N2CCCC2)c(=O)c2cc(S(=O)(=O)N3CCOCC3)ccc21	0	0	0	0	0	0
COc1ccc(OCC(=O)Nc2ccccc2O)cc1	94.8	0	0	98.7	0	0
CCc1nc(SCC(=O)Nc2nccs2)c2oc3ccccc3c2n1	76	0	-	0	-	0
COc1ccc(CCNC(=O)C(=O)NCc2ccccc2)cc1OC	0	0	-	0	-	0
O=[N+]([O-])c1ccc(N/N=C2/CCCCC2c2ccccn2)cc1 (centres undefined)	-	-	0	-	0	-
Cc1ccccc1-c1cc(C(=O)Nc2sc(C(=O)OC(C)C)c(C)c2C#N)c2ccccc2n1	84.6	0	0	0	94.7	0
Cc1ccc(S(=O)(=O)Nc2ccc3c(c2)CCC3)cc1	-	-	0	-	0	-
Cc1[nH]c2ccccc2c1/C=C(\C#N)C(=O)NC(C)c1ccccc1 (centres undefined)	0	0	0	0	0	2.1
O=C(NC1CCCCC1)c1cccnc1C(=O)O	0	0	-	0	-	0
O=C(Nc1cccc(O)c1)c1ccc(Br)cc1	0	0	0	51.7	0	0
CCOC(=O)c1oc2ccccc2c1NC(=O)c1ccc(Cl)s1	0	0	0	0	0	0
O=S(=O)(c1ccc(F)cc1)N1CCN(c2ccccc2)CC1	0	0	0	0	0	0
CC(Sc1nnc(-c2ccc(Cl)cc2Cl)n1Cc1ccccc1)C(=O)Nc1nccs1 (centres undefined)	54	0	-	0	-	0
O=C(O)CCC(=O)N1CCc2cc(S(=O)(=O)N(CCc3ccccc3)Cc3ccccc3)ccc21	0	0	0	0	0	0
O=C(NCc1ccco1)/C(=C/c1cccnc1)NC(=O)c1ccco1	0	0	-	0	-	0
SMILES	CYP2C9 inh	CYP2C19 act	CD11b adhes enh	CYP2C19 inhib	CD11b adhes inh	CYP2C9 act
O=C1c2ccccc2C(=O)N1CCOCCN1C(=O)c2ccccc2C1=O	0	0	0	0	0	0
O=C(Cc1csc(N2CCOCC2)n1)N/N=C/c1ccc(Cl)cc1Cl	0	0	0	0	55	0
Clc1cccc(CNc2nnnn2-c2ccccc2)c1	0	0	0	0	0	0
CCCn1nc(NC(=O)c2cccs2)c2cc3cc(OC)ccc3nc21	56	0	0	0	0	0
O=C(OCn1nnc2ccccc2c1=O)C1CCCCC1	53	0	0	72	0	0
CC1CCCCN1C(=O)c1ccc(C(=O)N2CCCCC2C)cc1 (centres undefined)	0	0	0	0	0	0
CCOc1ccccc1-n1c(SCC(N)=O)nc2ccccc2c1=O	0	0	0	59	0	0
Cc1ccc(-n2nnnc2SCC(N)=O)c(C)c1	0	0	0	0	0	0
COc1ccccc1N1CCN(C(=O)C(NS(=O)(=O)c2cccs2)c2ccccc2)CC1 (centres undefined)	0	0	-	62	-	0
Cc1ccc(N(CC(=O)N2CCN(C3CCCCC3)CC2)S(=O)(=O)c2cccnc2)cc1	73.6	0	0	0	0	0
O=C(CSc1nnc2scc(-c3ccccc3)n12)NCc1ccc2c(c1)OCO2	0	0	0	68	0	0
C=CCn1c(COc2ccccc2F)nnc1SCC(=O)Nc1cc2oc3ccccc3c2cc1OC	0	0	0	0	0	0
O=C(CCSc1ccccc1)NCCN1CCOCC1	0	0	0	0	0	0
Cc1ccc(C(=O)NNc2nc3ccccc3nc2C(F)(F)F)cc1	0	0	-	0	-	0
CC(C)=CC(=O)Nc1ccc(Br)cc1	73	0	0	0	0	0
CCOC(=O)C1=C(C)NC(=O)NC1c1ccc(Br)s1 (centres undefined)	0	0	0	78.2	0	0
CCOC(=O)c1c(N2C(=O)C3CC(C)=C(C)CC3C2=O)sc(C)c1C (centres undefined)	0	0	0	0	0	0
O=C(Cc1ccccc1)N[C@H](c1ccccc1)P(=O)(O)CO	0	0	0	0	0	0
CCOc1ccc(S(=O)(=O)N2CCc3ccccc3C2)cc1	0	0	0	0	0	0
COc1ccc(C2(CCN)CC(C)N(C)CC2C)cc1 (centres undefined)	0	0	0	0	0	0
c1ccc(COc2cccc(CN3CCN(c4ccccn4)CC3)c2)cc1	70	0	0	0	0	0
CC(C(=O)N=c1sc2ccccc2n1C)N1C(=O)C2CC=CCC2C1=O (centres undefined)	58	0	0	80	0	0
COc1ccccc1N1CCN(C(=O)CSc2ncccc2-c2nc3ccccc3[nH]2)CC1	58	0	0	74	0	0
CCCC1=[N+](CC)CCn2c(C)ccc21	0	0	0	0	0	0
Cc1c(C(=O)O)oc2ccc(S(=O)(=O)NCc3ccc(F)cc3)cc12	71.5	0	0	0	0	0
SMILES	CYP2C9 inh	CYP2C19 act	CD11b adhes enh	CYP2C19 inhib	CD11b adhes inh	CYP2C9 act
CC1(C)CC(=O)c2cc(OCC(=O)NCCN3CCCc4ccccc43)ccc2O1	0	0	0	0	0	0
CC1CCCCC1NC(=O)CSc1nnc(-c2ccccc2)n1N (centres undefined)	56	0	0	88	0	0
CCOC(=O)C1CCN(C(=O)COc2ccc(Br)cc2)CC1	64.9	0	0	82.2	0	0
COC(=O)C(Cc1ccc(OC(=O)c2ccccc2C)cc1)N1Cc2ccccc2C1=O (centres undefined)	0	0	0	0	0	0
CC(C)(C)C(=O)NC(=S)Nc1sc2c(c1C#N)CCCCC2	-	-	0	-	0	-
COc1ccc(C2=NOC(CN3C(=O)c4ccccc4S3(=O)=O)C2)cc1 (centres undefined)	89	0	0	76	0	0
